Cycloheximide cs: Cycloheximide Counterscreen for Small Molecule Inhibitors of Shiga Toxin. actives 12% (n = 300,000). cell reporter, cycloheximide protein synthesis inhibition counterscreen. AID 2314, 2010. max response, %; in the data active = max response mostly above about 13%, no sharp cut-off; inactive = mostly below about 14%; note: read at 38.3 µM for the half of the compounds with a filed dose
Shiga toxin inh: A qHTS for Small Molecule Inhibitors of Shiga Toxin; inhibition, % at 38.7 µM; actives 9.2% (n = 290,000); Vero cells, Shiga toxin protein synthesis inhibition reporter; in the data active = inhibition mostly above about 28%, no sharp cut-off; inactive = mostly below about 43%
RE007 growth inh: qHTS Assay for Inhibitors of the HIV-1 protein Vpr | actives 0.21% (n = 360,000) | S. pombe RE007 Vpr strain, BacTiter-Glo ATP luminescence, 24 h | Potency, µM (highest dose often 92.2 µM), most hits filed as inhibitors; active = well fitted falling curve with a large enough effect; inconclusive = small, poorly fitted or top-dose-only effect; inactive = no such curve, though single readings can be large or run the other way; note: nearly all actives have a fitted effect of over 50% in size
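Fission yeast strain RE007, carrying one chromosomally integrated HIV-1 vpr copy, was seeded at OD 0.01 in PMG+AL medium with 23 nL pinned compound. After 24 h at 30 °C and 99% humidity, viability was read by BacTiter-Glo luminescence.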
FBPA Giardia inh: qHTS Assay for Inhibitors of Fructose-1,6-bisphosphate Aldolase from Giardia Lamblia. A8B2U2. purified Giardia FBPA. Potency, µM (highest dose often 59.6 µM), hits mostly inhibitors. actives 0.71% (n = 290,000). AID 2451, 2010; note: nearly all actives have a fitted effect of over 55% in size
Target sequence (A8B2U2 whole entry, looked up): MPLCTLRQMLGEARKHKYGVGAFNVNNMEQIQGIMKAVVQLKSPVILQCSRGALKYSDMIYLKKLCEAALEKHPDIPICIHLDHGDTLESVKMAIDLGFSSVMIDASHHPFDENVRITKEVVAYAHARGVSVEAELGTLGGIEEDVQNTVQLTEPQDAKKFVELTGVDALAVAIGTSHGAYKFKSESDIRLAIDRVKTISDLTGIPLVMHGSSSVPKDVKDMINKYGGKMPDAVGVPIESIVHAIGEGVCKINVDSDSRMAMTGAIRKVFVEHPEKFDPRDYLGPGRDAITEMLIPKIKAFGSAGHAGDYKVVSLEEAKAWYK
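Giardia FBPA (40 nM reagent) was preincubated 10 min at RT with compound (up to 57.5 uM final), then substrate plus GAPDH/TPI/NAD/arsenate coupling system with diaphorase/resazurin was added; resorufin fluorescence (525/598 nm) was read after 20 min.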
Tb PYK inh: qHTS of Trypanosoma Brucei Inhibitors. AID 624173, 2012. Potency, µM (titrated, usually from 76.8 µM), most hits filed as inhibitors. actives 0.12% (n = 410,000). TbPYK enzyme, Kinase-Glo Plus ATP luminescence, 45 min; note: nearly all actives have a fitted effect of over 50% in size
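Readout: single end-point luminescence (Kinase-Glo Plus, 10 min). Reaction conditions were TbPYK/substrate plus 130 uM ADP, 45 min at RT, pH 7.2 TEA buffer. No-enzyme wells served as controls, and data were normalized before concentration-response fitting.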
LmPK inhibitor: qHTS Assay for Inhibitors of Leishmania Mexicana Pyruvate Kinase (LmPK) | Q27686 | purified LmPK, Kinase-Glo ATP luminescence, 1 h | actives 0.37% (n = 290,000) | Potency, µM (doses to about 57.5 µM), most hits filed as inhibitors | AID 1721, 2009
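ATP generated from ADP (0.1 mM) and PEP (0.5 mM) by 0.1 nM LmPK over 1 h at room temperature (pH 7.2 imidazole buffer) was detected by coupled luciferase luminescence. Values were normalized to uninhibited and no-enzyme wells.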
Numbers stand for hits; - = inactive; ? = inconclusive; . = no result shown; [ ] = remark or other dose. This excerpt belongs to a sample that is enriched for hits. Unless noted, calls come from the whole dose curve; as a rule, active = well fitted curve in the direction sought with a large enough effect; inconclusive = small, poorly fitted or top-dose-only effect, or another doubt; inactive = no such curve, though single readings can be large; an effect the other way counts as inactive or inconclusive.

SMILES | Cycloheximide cs | Shiga toxin inh | RE007 growth inh | FBPA Giardia inh | Tb PYK inh | LmPK inhibitor
Cc1cc(C)nc(N/N=C/c2cccc(Cl)c2)n1 | 18.0 | - | - | - | - | -
COC(=O)/C=C/c1ccc2c(c1)OCO2 | 22 | 83 | - | - | - | -
O=C(Nc1ncccc1Cl)C1COc2ccccc2O1 (configuration not stated) | 53 | 161 | - | - | - | -
O=S(=O)(Nc1cc(Br)cc2cccnc12)c1cccc2ccccc12 | - | - | . | . | . | .
CCOC(=O)N1CCN(CCC(=O)c2ccc(Br)cc2)CC1 | - | - | 35µM | - | - | -
Cc1c(Cl)cccc1NC(=O)c1ccc(C(=O)Nc2cccc(Cl)c2C)cc1 | . | . | . | . | - | .
COc1ccc(CNc2ccc(-c3ccc(OC)cc3)nn2)cc1 | 19 | 40 | - | - | - | -
CCN1C(=O)C(C(=O)Nc2ccc(OC)cc2)C2CC1(C)Oc1ccccc12 (configuration not stated) | - | 46 | - | - | - | -
COCCOC(=O)c1c(C)oc2c1cc(NS(=O)(=O)c1ccc(Cl)c(C)c1)c1ccccc12 | . | . | . | . | - | .
Cc1cccnc1NC(=O)c1nn(C)c2c1CS(=O)(=O)c1ccccc1-2 | - | - | - | - | - | -
COc1ccccc1NC(=O)c1cccc(NC(=O)c2ccco2)c1 | - | - | - | - | - | -
O=C(NCc1ccccc1)c1noc2c1CCCC2 | 44.5 | - | 15.8µM | - | - | -
CCOC(=O)c1ccc(NC(=O)CN2C(=O)CC(c3ccc(C)c(C)c3)=Nc3ccccc32)cc1 | . | . | . | . | - | .
O=C1NC(=O)/C(=C/c2cccc3ccccc23)S1 | 17 | - | - | - | - | -
COc1cc(C=O)ccc1OC(=O)c1ccc(C(C)C)cc1 | 35 | - | ? | - | - | -
O=C(c1ccccc1)c1nccc2ccccc12 | - | - | - | - | - | -
O=C(O)c1ccc(CSc2nnc(Cc3ccccc3)o2)cc1 | - | - | - | - | - | -
C[C@@H](C(=O)CC(=O)OC(C)(C)C)[C@@H](O)c1ccccc1 | - | - | - | - | - | -
COc1cccc(C(=O)Nc2ccc(Cl)c(C(F)(F)F)c2)c1 | 51.1 | 87.7 | ? | - | - | -
Cc1ccc(-n2c(C)c(C)c3c(NCCO)ncnc32)cc1 | 40 | 61 | - | - | - | -
CCOc1ccc(NC(=O)CC(=O)Nc2ccc(OCC)cc2)cc1 | - | 66.6 | - | - | - | -
CCC(C(=O)Nc1cc(OC)ccc1OC)n1c(C)c2cnn(-c3ccccc3)c(=O)c2c1C (configuration not stated) | . | . | . | . | - | .
COc1ccc(C(=O)N/N=C/c2c(CO)cnc(C)c2O)cc1 | - | - | - | - | - | -
COc1ccc(C(=O)CCC(=O)Nc2cccnc2)cc1OC | - | - | - | - | - | -
COCCNC(=S)NC(=O)c1ccc(C(C)(C)C)cc1 | 59 | 96 | - | - | - | -
SMILES | Cycloheximide cs | Shiga toxin inh | RE007 growth inh | FBPA Giardia inh | Tb PYK inh | LmPK inhibitor
COc1ccc(CCNC2=NCCS2)cc1 | - | - | - | - | - | -
CCc1nnc(NC(=O)Cc2c[nH]c3ccccc23)s1 | - | - | - | - | - | -
O=C(c1cc(COc2ccc(F)cc2F)on1)N1CCN(C(=O)c2ccco2)CC1 | - | - | - | . | - | -
COCC1=C(C(=O)OC(C)OC(=O)OC(C)C)N2C(=O)C(NC(=O)/C(=N/OC)c3csc(N)n3)[C@H]2SC1 (some centres not stated) | . | . | . | . | - | .
Cc1ccc(C(=O)Nc2cc(-c3cn4cccnc4n3)ccc2C)cc1C | . | . | . | . | - | .
CC(=O)Oc1cccc(NC(=O)c2ccc3c(c2)C(=O)N(CC(C)C)C3=O)c1 | 28 | 128 | - | - | - | -
Cc1cc(N2CCOCC2)nc(SCC(=O)c2ccccc2)n1 | 51 | 96 | - | - | - | -
Cc1ccc(CNC(=O)c2ccc3c(O)c(S(=O)(=O)c4ccc(Cl)cc4)c(=O)[nH]c3c2)cc1 | . | . | . | . | - | .
CCCOc1ccc(C2c3c(-c4ccccc4O)n[nH]c3C(=O)N2CCc2ccccc2)cc1OCC (configuration not stated) | . | . | . | . | - | .
CCOC(=O)c1cc(C)n(CC2CCC(C(=O)Nc3ccc(Cl)cc3)CC2)c1C (configuration not stated) | . | . | . | . | - | .
O=C(CSc1ccccn1)Nc1ccc(Br)cn1 | 21 | - | - | - | - | -
O=C(NCc1ccccc1)c1cc(-c2cccs2)on1 | 42.7 | 77.1 | - | - | - | -
COc1ccc(NC(=S)Nc2cnc3ccccc3c2)c(OC)c1 | - | - | - | - | - | -
CCOC(=O)c1ccc(CN(Cc2ccc(F)cc2)S(=O)(=O)c2ccc(F)cc2)cc1 | . | . | . | . | - | .
COC(=O)c1ccc(-n2c(CCC(=O)O)ccc2-c2ccccc2)cc1 | - | - | - | - | - | -
CCCOc1ccc(NC(=O)C2CC(=O)N/C(=N/N=C(C)/C=C/c3ccc(N(C)C)cc3)S2)cc1 (configuration not stated) | 40 | 82 | - | - | - | -
Cc1cc(N/N=C/c2cccc(F)c2)nc(NCc2ccccc2)n1 | 20.4 | 64.9 | - | - | - | -
Cc1ccc(Cl)cc1NC(=O)C(=O)NCC(c1cccnc1)N1CCc2ccccc21 (configuration not stated) | . | . | . | . | - | .
N#CCSc1ncccc1-c1nc2ccccc2[nH]1 | - | 30 | ? | - | - | -
CC1CN(C(=O)CSc2nc(-c3ccc(F)cc3)cs2)CC(C)O1 (configuration not stated) | - | - | - | - | - | -
Cc1ccc2nc(/C(C#N)=C/c3cn[nH]c3-c3ccc(F)cc3)[nH]c2c1 | - | - | - | - | - | -
Cc1[nH]c2ccccc2c1C(=O)COC(=O)c1ccc([N+](=O)[O-])s1 | - | - | 63.1µM | - | - | -
CCN(CC)S(=O)(=O)c1cc(-c2ccc(=O)n(C(C)C(=O)Nc3cccc(C#N)c3)n2)ccc1C (configuration not stated) | . | . | . | . | - | .
CCOC(=O)c1noc2nc(C)n(Cc3ccc([N+](=O)[O-])cc3)c(=O)c12 | . | . | . | . | - | .
Clc1cccc(Cl)c1CSc1nnc(-c2sccc2-n2cccc2)o1 | 20 | 95 | - | - | - | -
SMILES | Cycloheximide cs | Shiga toxin inh | RE007 growth inh | FBPA Giardia inh | Tb PYK inh | LmPK inhibitor
O=C(NCCc1csc2nc(-c3cccc(F)c3)nn12)c1ccc(Br)o1 | . | . | . | . | - | .
Cc1cccc(NS(=O)(=O)c2ccc(C(=O)NCCCN3CCCC3=O)cc2)c1C | . | . | - | . | - | .
CCC(C)N1CC(O)=C(c2nc3ccccc3[nH]2)C1=N (configuration not stated) | - | 83.7 | - | - | - | -
O=[N+]([O-])c1ccc(/C=N/Nc2ncc(Br)cn2)cc1 | - | - | - | - | - | -
CN(Cc1ccccn1)C(=O)C1CCC(=O)N(CCc2ccc(Cl)cc2)C1 (configuration not stated) | - | - | - | . | - | -
Clc1cccc(-c2nc3ccccn3c2Nc2ccc3c(c2)OCCO3)c1 | . | . | . | . | - | .

Compound activity deposited in PubChem BioAssay by National Center for Advancing Translational Sciences (NCATS).
